# Laboratory results published in PubChem BioAssay (NCATS).
# Results filed as inconclusive are left out. Where a call stands in place of a potency, no number is given. The source made the active and inactive calls. Unless noted, calls come from the whole dose curve; as a rule, active = well fitted curve in the direction sought with a large enough effect; inconclusive = small, poorly fitted or top-dose-only effect, or another doubt; inactive = no such curve, though single readings can be large; an effect the other way counts as inactive or inconclusive.
# Tests used:
# [1] = molecular target: Cytochrome P450 2D6 (Homo sapiens) (UniProt P10635); assay: Cytochrome P450 family 2 subfamily D member 6 (CYP2D6) small molecule antagonists: luciferase biochemical (cell-free) qHTS assay (AID 1645840; active = well fitted curve in the direction sought with a large enough effect in the repeat runs; an effect the other way counts as inactive or inconclusive; note: nearly all actives have a fitted effect of over 55% in size; note: potency is the fitted concentration of half-maximal effect)
# Cytochrome P450 2D6 (Homo sapiens), sequence (P10635 whole entry, looked up): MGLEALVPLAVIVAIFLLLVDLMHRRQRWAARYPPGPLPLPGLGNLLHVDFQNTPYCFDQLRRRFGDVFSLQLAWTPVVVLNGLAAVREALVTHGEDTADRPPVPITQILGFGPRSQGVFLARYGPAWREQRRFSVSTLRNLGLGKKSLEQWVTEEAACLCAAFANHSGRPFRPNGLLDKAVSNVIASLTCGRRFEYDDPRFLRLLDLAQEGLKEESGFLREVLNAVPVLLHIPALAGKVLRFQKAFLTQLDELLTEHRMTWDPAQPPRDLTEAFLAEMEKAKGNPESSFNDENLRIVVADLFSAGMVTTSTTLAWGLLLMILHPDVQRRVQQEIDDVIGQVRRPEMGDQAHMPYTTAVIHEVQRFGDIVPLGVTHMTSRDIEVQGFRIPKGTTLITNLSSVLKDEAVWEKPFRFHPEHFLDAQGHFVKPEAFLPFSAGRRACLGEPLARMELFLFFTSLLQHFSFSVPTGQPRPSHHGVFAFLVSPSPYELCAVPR
# Outline: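 P450-Glo luminescent screen: recombinant CYP2D6 enzyme–proluciferin substrate mix preincubated with compound 10 min at room temperature, then NADPH regeneration added for 1 h at room temperature. Detection reagent added for 20 min; luciferin light read as relative luminescence units.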
# [2] = molecular target: Cytochrome P450 2C9 (Homo sapiens) (UniProt P11712); assay: Cytochrome P450 family 2 subfamily C member 9 (CYP2C9) small molecule antagonists: luciferase biochemical (cell-free) qHTS assay (AID 1645842; active = well fitted curve in the direction sought with a large enough effect in the repeat runs; an effect the other way counts as inactive or inconclusive; note: nearly all actives have a fitted effect of over 55% in size; note: potency is the fitted concentration of half-maximal effect)
# Cytochrome P450 2C9 (Homo sapiens), sequence (P11712 whole entry, looked up): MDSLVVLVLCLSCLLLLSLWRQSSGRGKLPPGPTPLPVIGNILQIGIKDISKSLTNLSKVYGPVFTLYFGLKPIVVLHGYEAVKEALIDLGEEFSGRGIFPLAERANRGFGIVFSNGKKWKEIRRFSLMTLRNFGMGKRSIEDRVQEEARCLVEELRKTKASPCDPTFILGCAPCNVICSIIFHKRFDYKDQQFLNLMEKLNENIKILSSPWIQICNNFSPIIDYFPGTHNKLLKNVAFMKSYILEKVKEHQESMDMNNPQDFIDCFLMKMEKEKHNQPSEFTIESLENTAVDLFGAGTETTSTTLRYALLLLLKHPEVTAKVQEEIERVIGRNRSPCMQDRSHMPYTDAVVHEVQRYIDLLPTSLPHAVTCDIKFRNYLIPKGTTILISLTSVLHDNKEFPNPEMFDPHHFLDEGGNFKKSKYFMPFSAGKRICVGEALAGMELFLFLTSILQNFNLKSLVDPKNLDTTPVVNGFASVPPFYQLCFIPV
# Outline: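 Luminescence, after 20 min with luciferin detection reagent, reflected CYP2C9 turnover during a 1 h NADPH-driven reaction at 37C. Enzyme-substrate mix contained 0.4% bovine serum albumin and was preincubated with compound 10 min at room temperature.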
# [3] = Primary qHTS for inhibitors of nuclear receptor binding SET domain protein 2 (NSD2) in an isogenic RCH-ACV NSD2 p.E1099K mutant (9B) (AID 1645876); note: nearly all actives have a fitted effect of over 70% in size; note: potency is the fitted concentration of half-maximal effect
# [4] = molecular target: Calcium and integrin-binding protein 1 (Homo sapiens) (UniProt Q99828); assay: Primary qHTS for Identification of Calcium Integrin Binding Protein 1 (CIB1) Competitor (AID 1508620);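 note: GST tagged CIB1 binding a fluorescein labelled alphaIIb integrin peptide tracer; top concentration of the series differs between compounds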
# Calcium and integrin-binding protein 1 (Homo sapiens), sequence (Q99828 whole entry, looked up): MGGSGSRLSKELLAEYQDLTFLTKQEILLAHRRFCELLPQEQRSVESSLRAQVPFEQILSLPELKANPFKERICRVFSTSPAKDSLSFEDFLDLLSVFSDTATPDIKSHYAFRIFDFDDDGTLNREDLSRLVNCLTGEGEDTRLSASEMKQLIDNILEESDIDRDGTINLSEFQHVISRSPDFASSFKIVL
# Outline: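 Fluorescence polarization competition: GST-tagged CIB1 (1 uM final) preincubated with compound 15 min at room temperature, then FITC-labelled alphaIIb peptide (100 nM final) added. After 15 min at room temperature, polarization read at Ex 480/Em 540.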
compound,measurement,setting,value
Cc1cc(-c2cc(O)ccc2Cl)cc2nnc(Nc3ccc(OCCN4CCCC4)cc3)nc12,Potency,[1],16.9 µM (active)
same,Potency,[2],12 µM (active)
same,Potency,[3],3.25 µM (active)
CC(=O)CCC1=C(C)C(O[C@@H]2O[C@H](CO)[C@@H](O)[C@H](O)[C@H]2O)C(O)CC1(C)C (stereo partly specified),Potency,[4],inactive
same,Potency,[3],inactive
CC1(C)CC[C@]2(C(=O)O[C@@H]3O[C@H](CO)[C@@H](O)[C@H](O)[C@H]3O)CC[C@]3(C)C(=CCC4[C@@]5(C)C[C@@H](O)[C@H](O)[C@](C)(C=O)C5CC[C@]43C)[C@@H]2[C@@H]1O (stereo partly specified),Potency,[4],inactive
same,Potency,[3],inactive
O=C1C=CC2OC(c3ccccc3)C(O)C2O1 (stereo unspecified),Potency,[4],inactive
same,Potency,[3],5.78 µM (active)
O=C1CC2(CCCC2)[C@H](O)C(=O)N1CCCCN1CCN(c2ncccn2)CC1,Potency,[1],12 µM (active)
same,Potency,[2],10.7 µM (active)
same,Potency,[3],inactive
CC(C)C(CO)Nc1nc(Nc2ccc(C(=O)O)c(Cl)c2)c2ncn(C(C)C)c2n1 (stereo unspecified),Potency,[1],inactive
same,Potency,[3],inactive
C[C@@H]1O[C@@H](O[C@H]2[C@H](O[C@H]3[C@H](O[C@H]4CC[C@@]5(C)C(CC[C@]6(C)C5CC=C5[C@@H]7CC(C)(C)C[C@@H](O)[C@]7(C)CC[C@]56C)[C@@]4(C)CO)O[C@H](C(=O)O)[C@@H](O)[C@@H]3O)OC[C@H](O)[C@@H]2O)[C@H](O)[C@H](O)[C@H]1O (stereo partly specified),Potency,[4],inactive
same,"activity change, negative = viability loss",[3],2.23% [at 9.23 µM] (inactive)
COCCOc1ccc(N2CCN(CCn3ncc4c3nc(N)n3nc(-c5ccco5)nc43)CC2)cc1,Potency,[1],inactive
same,Potency,[2],inactive
same,Potency,[3],inactive
C/C=C(/COC(=O)/C(C)=C/C)C(=O)OC(CC)c1ccc(OC)c(OC)c1 (stereo unspecified),Potency,[4],inactive
same,Potency,[3],inactive
